KB-3-1 cytotox = kills parental KB-3-1 adenocarcinoma cells; AID 1347075; KB-3-1 viability, CellTiter-Glo ATP luminescence, 72 h; 400,000 compounds, 1.4% hits; Potency, µM (highest dose often 46.1 µM), usual class: cytotoxic; also: nearly all actives have a fitted effect of over 60% in size
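72 h, 37 °C compound treatment of KB-3-1 parental cells; CellTiter-Glo added, 10 min, luminescence read. Data corrected against DMSO-only plates and normalized before curve fitting.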
MCF10A rerep = induces DNA re-replication in MCF 10a normal breast cells; Potency, µM (series often up to 46.1 µM), hits mostly activators; 350,000 compounds, 2.9% hits; AID 624296; MCF 10A DNA re-replication, Hoechst nuclear intensity, 48 h; also: nearly all actives have a fitted effect of over 50% in size
ELG1 repair inh = blocks ELG1-dependent DNA repair in HEK293T cells. 330,000 compounds, 2.3% hits. AID 504467. Potency, µM (titrated, usually from 46.1 µM), most hits filed as inhibitors. HEK293T ELG1-luciferase reporter, luminescence, 16 h; DNA damage induced by 5-fluorouridine; also: nearly all actives have a fitted effect of over 55% in size
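HEK293T cells expressing luciferase-tagged ELG1 (2,000/well) received 5-Fluorouridine plus compound or DMSO for 16 hr at 37 °C. Luciferase was read by ONE-Glo luminescence after 30 min at room temperature.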
SW480 rerep = DNA re-replication induction in SW480 cells. Potency, µM (highest dose often 46.1 µM), hits mostly activators. SW480 DNA re-replication, Hoechst DNA content imaging, 48 h. 340,000 compounds, 1.8% hits; also: nearly all actives have a fitted effect of over 55% in size
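Image-based DNA-content assay: after two days of treatment, nuclei were labelled with the DNA dye Hoechst and imaged, and hits were compounds raising the count of nuclei showing high fluorescence intensity.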
KB-V1 cytotox = kills drug-selected multidrug resistant KB-V1 cells. 400,000 compounds, 3.4% hits. Potency, µM (titrated, usually from 46.1 µM), hits mostly cytotoxic. KB-V1 MDR cells viability, CellTiter-Glo, 72 h. AID 1347076; also: nearly all actives have a fitted effect of over 60% in size
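In this primary screen, KB-V1 cells overexpressing P-gp are incubated with library compounds (lowest to highest concentration) for 72 h at 37 degrees C before a luminescent ATP viability read.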
Each line names hits and unclear results; the compound was inactive in the other large screens; ! = repeats disagree. Rows were chosen to be rich in hits. Some 8.2% of all compounds tested hit in one or more screens of this group. Calls follow the shape of the dose curve; as a rule, active = well fitted curve in the direction sought with a large enough effect; inconclusive = small, poorly fitted or top-dose-only effect, or another doubt; inactive = no such curve, though single readings can be large; an effect the other way counts as inactive or inconclusive.

CCNC(=O)COc1ccc(Br)cc1Cl	ELG1 repair inh inconclusive, KB-V1 cytotox inconclusive
COc1cc(NCCCn2cnc(C(=O)Nc3ccc(C)c(C)c3)n2)cc(OC)c1OC	none (no result: ELG1 repair inh)
Cc1cc(C)c(C)c(S(=O)(=O)ON2C(=O)c3ccccc3C2=O)c1C	MCF10A rerep 7.3µM, ELG1 repair inh inconclusive, SW480 rerep 21µM
O=S(=O)(Cc1ccccc1)C(c1ccccc1)S(=O)(=O)Cc1ccccc1	none (no result: MCF10A rerep, ELG1 repair inh, SW480 rerep)
Cc1ccc(C)c(OCCn2cc(/C=C(/C#N)C(=O)NCC3CCCO3)c3ccccc32)c1 (stereo unspecified)	MCF10A rerep inconclusive, ELG1 repair inh 15µM, KB-V1 cytotox 15µM
CCc1nc2sc(C(C)=O)c(N)c2c2c1CCCC2	MCF10A rerep 2.9µM, SW480 rerep 15µM, KB-V1 cytotox inconclusive
CN1CC=C2C(C#N)=C(N)C(C#N)(C#N)C(c3ccsc3)C2C1 (stereo unspecified)	none
Cc1ccc2nc3c(c(N)c2c1)CCN3C	MCF10A rerep 23µM
C=CCn1c(C)cc(C(=O)CSc2nnc(NC(C)C)s2)c1C	KB-3-1 cytotox inconclusive, MCF10A rerep inconclusive, KB-V1 cytotox inconclusive
Cc1ccccc1CS(=O)(=O)CCC(=O)NCCCN1CCN(c2ccccc2F)CC1	MCF10A rerep inconclusive
CCOC(=O)/C=c1\s/c(=C\c2ccc(C(F)(F)F)cc2)c(=O)n1CC(=O)NCc1ccco1	MCF10A rerep 23µM, ELG1 repair inh inconclusive, SW480 rerep 2.3µM
O=C(Cc1ccc(-c2ccccc2)cc1)NO	KB-3-1 cytotox inconclusive (no result: MCF10A rerep, ELG1 repair inh, SW480 rerep)
CCOC(=O)C1CCCN(C(=O)C(=O)c2cn(CC(=O)N3CCOCC3)c3ccccc23)C1 (stereo unspecified)	none
COc1ccc(C(CNC(=O)c2cccc(N(C)C)c2)N2CCCC2)cc1 (stereo unspecified)	SW480 rerep inconclusive
CC(=O)NC(CC(=O)OC(C)C(=O)Nc1ncc(Cl)cc1Cl)c1ccccc1 (stereo unspecified)	none
O=C(NCC1COc2ccccc2O1)C1CCCN(S(=O)(=O)c2cccc3cccnc23)C1 (stereo unspecified)	KB-3-1 cytotox inconclusive, ELG1 repair inh 14.6µM
N#C/C(=C\c1c(N2CCCCCC2)nc2ccccn2c1=O)C(=O)NC1CCS(=O)(=O)C1 (stereo unspecified)	none
O=C(C[n+]1ccc(/C=C/c2c[nH]c3ccccc23)c2ccccc21)c1ccccc1	none (no result: MCF10A rerep, ELG1 repair inh, SW480 rerep)
CCCCNC(=O)C1CCN(c2nc3ccc(C)cc3[nH]2)CC1	none (no result: MCF10A rerep, ELG1 repair inh, SW480 rerep)
c1ccc(CN2CCN(c3nc(N4CCOCC4)c4ccccc4n3)CC2)cc1	MCF10A rerep 16.4µM, SW480 rerep inconclusive, KB-V1 cytotox inconclusive (no result: ELG1 repair inh)
O=C(Nc1ccc(OC(F)(F)F)cc1)c1cc2ccccn2n1	KB-3-1 cytotox 10µM, KB-V1 cytotox inconclusive (no result: MCF10A rerep, ELG1 repair inh, SW480 rerep)
CCOC1=C2CN(S(=O)(=O)c3ccc(C)cc3)[C@H](c3ccccc3)C[C@@H]2N(S(=O)(=O)c2ccc(C)cc2)[C@H](c2ccccc2)C1	none (no result: MCF10A rerep, ELG1 repair inh, SW480 rerep)
CC(NC(=O)c1ccc(F)cc1)c1nc2ccccc2n1Cc1ccccc1F (stereo unspecified)	KB-V1 cytotox 2.1µM
Cc1cc(F)ccc1NC(=O)C1CCN(C(=O)c2cnn(-c3ccccc3)c2-n2cccc2)CC1	none (no result: MCF10A rerep, ELG1 repair inh, SW480 rerep)
CCC1(c2ccc(Cl)cc2)NC(=O)N(CC(=O)NCc2ccc(F)cc2)C1=O (stereo unspecified)	KB-V1 cytotox inconclusive
O=C(NCc1ccco1)c1ccc2c(=O)n(CC3CCCO3)c(=S)[nH]c2c1 (stereo unspecified)	ELG1 repair inh 13µM
CCCN1CCN(c2ncnc3c2nnn3Cc2ccccc2)CC1	KB-3-1 cytotox inconclusive, MCF10A rerep inconclusive, SW480 rerep 21µM, KB-V1 cytotox 16µM
CCN(CC)CCn1c(=N)n(CC(O)COc2ccccc2)c2ccccc21 (stereo unspecified)	ELG1 repair inh inconclusive, SW480 rerep 21µM
NC(=O)C1CCCN(C(=O)c2[nH]c(C(F)(F)F)nc2-c2ccccc2)C1 (stereo unspecified)	none (no result: MCF10A rerep, ELG1 repair inh, SW480 rerep)
CCOc1ccc2nc(NC(=O)CSc3nc(SC)ns3)sc2c1	ELG1 repair inh inconclusive, KB-V1 cytotox 23µM
CCCn1nc2cc(C(=O)NC3CCCc4ccccc43)ccc2c1OCC (stereo unspecified)	none
O=C(Nc1ccc(-c2ccccc2)cc1)c1ccccc1	KB-3-1 cytotox 21µM, MCF10A rerep inconclusive
COc1cc2c(NC3CCN(C)CC3)nc(N3CCCN(C)CC3)nc2cc1OCCCN1CCCCC1	KB-3-1 cytotox inconclusive (no result: MCF10A rerep, ELG1 repair inh, SW480 rerep)
COc1cc(NC(=O)c2cccc3c2C(=O)N(C2CCCCC2)C3)cc(OC)c1	none (no result: MCF10A rerep, ELG1 repair inh, SW480 rerep)
CC(=O)c1ccc(NC(=O)Cn2c3ncccc3c(=O)n2-c2ccc(C)cc2)cc1	KB-V1 cytotox inconclusive (no result: MCF10A rerep, ELG1 repair inh, SW480 rerep)
c1coc(CNc2ncnc3c2[nH]c2ccccc23)c1	KB-3-1 cytotox inconclusive (no result: MCF10A rerep, ELG1 repair inh, SW480 rerep)
COc1ccc(C=O)cc1COc1ccccc1F	SW480 rerep inconclusive, KB-V1 cytotox inconclusive
CCCCNC(=O)c1sc(=S)n(-c2ccccc2OC)c1N	KB-V1 cytotox 21µM
NC(=S)N/N=C/c1c(O)ccc2ccccc12	KB-3-1 cytotox 1.6µM, MCF10A rerep inconclusive, ELG1 repair inh 13µM, SW480 rerep inconclusive, KB-V1 cytotox inconclusive
Cc1cc(C)c2nc(-c3ccccn3)cc(C(=O)NCc3ccc(S(N)(=O)=O)cc3)c2c1	MCF10A rerep 12.6µM
CNC(=S)N/N=C/c1ccco1	ELG1 repair inh inconclusive, SW480 rerep 16µM
COC(c1ccccc1)c1nnc(CCC(=O)NCCC(C)C)o1 (stereo unspecified)	none
Cc1ccc2nc3c(cc(C(=O)NCC4CCCO4)c(=N)n3C3CCCC3)c(=O)n2c1 (stereo unspecified)	MCF10A rerep inconclusive, KB-V1 cytotox inconclusive
CC1CCN(CCCOc2ccc(Cl)cc2Br)CC1	none
Cn1c(=O)c2c(nc(C3CC4C5CCC(C5)C4C3)n2C)n(C)c1=O (stereo unspecified)	KB-V1 cytotox 15µM (no result: ELG1 repair inh)
O=C1CSC(c2cn(-c3ccccc3)nc2-c2cc3ccccc3oc2=O)N1Cc1ccccc1 (stereo unspecified)	MCF10A rerep inconclusive, ELG1 repair inh 21µM
COc1ccc(C)cc1NC(=O)c1nn(-c2ccccc2)cc1OC	KB-3-1 cytotox inconclusive, MCF10A rerep 23.1µM, ELG1 repair inh inconclusive, KB-V1 cytotox inconclusive
C[C@H](NC(=O)c1[nH]cnc1C(=O)Nc1ccc(Cl)cc1)c1ccccc1	KB-3-1 cytotox inconclusive, MCF10A rerep 16µM, KB-V1 cytotox inconclusive
CCCCCCCC/C=C\CCCCCCCC(=O)NCc1ccc(O)c(OC)c1	MCF10A rerep 24µM (no result: KB-3-1 cytotox, ELG1 repair inh, KB-V1 cytotox)
COc1ccc2[nH]c(C(O)C(O)c3nc4c(OC)c(OC)ccc4[nH]3)nc2c1OC (stereo unspecified)	none (no result: MCF10A rerep, ELG1 repair inh, SW480 rerep)

High-throughput results: PubChem BioAssay, National Center for Advancing Translational Sciences (NCATS)
